Only some compounds are listed: those with a hit (about 0.91% of all), similar ones and a draw of the others.
Prostate diff – activators of LNCaP prostate cell differentiation, primary screen, flow cytometry side scatter; AID 795, 2007; side scatter shift, % at 10 µM; 4 d; hit rate 0.56% among 24,000;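 active = side scatter shift above 30%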;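 note: androgen-responsive LNCaP prostate cancer cells in charcoal-stripped serum medium; percent of cells past a gate set so DMSO wells show 10% shift; higher shift means more granular cells and more differentiation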
Proteasome disasm – inhibitors of ATP-driven 26S proteasome dissociation, primary screen, biochemical, bead-based flow cytometry, GFP-tagged proteasome. anti-FLAG beads, GFP-proteasome disassembly. AID 751, 2007. hit rate 0.2% among 24,000. inhibition of disassembly, % (test concentration not listed);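 active = inhibition of disassembly above about 33%, limit read from the data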;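 note: plate controls were ATP control with full disassembly for no effect and ATP-gamma-S intact proteasomes for full effect; higher percent means more bead fluorescence retained so stronger block of disassembly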
S aureus QS inh – S. aureus quorum sensing inhibitors, primary screen, RNAIII-GFP reporter, flow cytometry. inhibition, % at 2 µM. S. aureus RN6390 RNAIII-GFP reporter, AIP-induced, flow cytometry 3 h. AID 527, 2006. hit rate 0.3% among 24,000;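 active = share of bacteria positive for the green fluorescent reporter and its mean brightness both inhibited by 50% or more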;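 note: 0% = AIP-stimulated control and 100% = unstimulated bacteria without AIP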
The depositor's hits bear a star; ? = inconclusive; nt = no result shown.

SMILES	Prostate diff	Proteasome disasm	S aureus QS inh
O=C(Nc1ccc(N2C(=O)C3C4C=CC(C4)C3C2=O)cc1)Nc1cccnc1 (stereo unspecified)	5.0	2.2	2.6
C=C(C)COc1ccc(-c2nc(N)ncc2-c2ccc(OC)cc2)c(O)c1	8.0	-1.3	14.5
O=C(Nc1ccccc1C(=O)N1CCN(c2ccccc2)CC1)c1ccco1	6.0	-0.1	-0.4
Cc1cccc(-c2nsc(SCC(=O)Nc3nccs3)n2)c1	34.0*	1.4	5.1
Cc1oc(-c2ccc(Cl)cc2)nc1CN1CCC(C(=O)NCc2cccnc2)CC1	17.0	8.4	-2.8
CC1CCN(C(=O)CSc2ccc3nnc(-c4ccc(F)cc4)n3n2)CC1	9.0	-0.8	2.0
Cc1cc(NC(=O)Nc2cc(C)nn2-c2ccccc2)n(-c2ccccc2)n1	2.0	-3.5	4.9
Cc1ccc(C)c2[nH]c(=O)c(CN(CCN3CCCC3)C(=O)Nc3cccc(Cl)c3)cc12	73.0*	?	84.4*
COC(=O)CCCCCc1ccc(C(C)=O)s1	21.0	-1.1	-0.3
O=C(NCCC1=CCCCC1)C(=O)NCC(c1ccco1)N1CCN(c2ccccc2F)CC1 (stereo unspecified)	nt	nt	0.6
COc1ccc(Cl)c(N2CCN(CCCNC(=O)Nc3ccc(C)cc3)CC2)c1	40.0*	7.2	4.0
CCC(=O)Nc1nonc1-c1nc2ccccc2n1CC(C)C	1.0	-1.2	-0.3
CCOC(=O)c1ccccc1NC(=O)Cn1c(-c2nonc2N)nc2ccccc21	32.0*	6.8	17.4
CC[C@H]1OC(=O)C[C@@H](O)[C@H](C)[C@@H](O[C@@H]2O[C@H](C)C[C@H](N(C)C)[C@H]2O)[C@@H](CC=O)C[C@@H](C)C(=O)C=C[C@]2(C)O[C@H]2[C@@H]1C	15.0	-0.1	51.2*
CN(C)c1ccc(CNn2cnnc2)cc1	4.0	-0.2	-0.2
COc1ccc(NC(=O)C2CCN(S(=O)(=O)c3cccnc3)CC2)cc1Cl	8.0	0.9	-1.3
Cc1ccc(C2N(c3ccc(F)cc3)C(=O)C3CCCN32)cc1 (stereo unspecified)	4.0	16.1	-1.0
COc1ccc(Nc2nc(N)nc(CN3CCC(Cc4ccccc4)CC3)n2)cc1	49.0*	0.6	3.0
CCOc1ccc(OCC)c(NC(=O)CCn2c(=O)oc3ccccc32)c1	9.0	-1.1	8.3
C=CCOC(=O)c1sc(N2C(=O)c3oc4ccccc4c(=O)c3C2c2ccco2)nc1C (stereo unspecified)	4.0	0.7	10.8
CCOc1ccccc1NC(=O)CCC(=O)Nc1ccc2nc(N3CCN(C)CC3)cc(C)c2c1	5.0	-0.3	-0.7
CC1CCN(C(=O)CSc2ccc3nnc(-c4ccccc4)n3n2)CC1	2.0	-2.0	2.2
Cc1oc(-c2ccc(Cl)cc2)nc1CS(=O)CC(=O)NCCN1CCCC1 (stereo unspecified)	11.0	154.5*	-0.9
Cc1cccn2c(=O)c3cc(C(=O)NCc4ccccc4)c(=N)n(CCCN4CCOCC4)c3nc12	58.0*	1.2	4.0
CCN1CCN(c2cc(C)c3cc(NC(=O)c4cnccn4)ccc3n2)CC1	1.0	0.7	-5.9
SMILES	Prostate diff	Proteasome disasm	S aureus QS inh
CC(C)CCOP(=O)(c1ccc(N(C)C)cc1)C(O)c1ccccc1F (stereo unspecified)	7.0	0.2	82.2*
N#Cc1c(NC(=O)COC(=O)C2CC3C=CC2C3)oc(-c2ccccc2)c1-c1ccccc1 (stereo unspecified)	4.0	-2.7	90.6*
O=C(NCC(c1cccnc1)N1CCOCC1)c1cccc(Cl)c1 (stereo unspecified)	nt	-3.2	-2.5
COc1cccc(Oc2cnc(N)nc2-c2ccc(OC)cc2O)c1	29.0	0.1	61.8*
Cc1cccc(C2N(c3ccc(F)cc3)C(=O)C3CCCN32)c1 (stereo unspecified)	2.0	60.8*	-4.4
COc1ccc(Cl)cc1NC(=O)c1nc2nc(C)cc(C(F)F)n2n1	1.0	-1.0	1.0
CCOCC(=O)Nc1c(C(=O)Nc2ccc(OC)cc2OC)oc2ccccc12	14.0	0.0	1.8
COCCn1c(=N)c(C(=O)NCCc2ccccc2)cc2c(=O)n3cccc(C)c3nc21	10.0	3.7	0.1
COc1ccc(N2C(=O)C3CCCN3C2c2ccc(Cl)cc2)cc1 (stereo unspecified)	4.0	-0.7	-0.5
COc1ccc(OC)c(C2N(c3ccc(Cl)cc3)C(=O)C3CCCN32)c1 (stereo unspecified)	12.0	84.6*	4.8
CCN1CCN(CCNC(=O)C2CCCN(Cc3nc(-c4cccc(Cl)c4)oc3C)C2)CC1 (stereo unspecified)	44.0*	0.6	-0.1
CCOC(=O)N1CCC(N2C(=O)c3ccc(C(=O)NC4CCCCCC4)cc3C2=O)CC1	11.0	-3.9	5.4
COc1ccc(N2CCN(c3nc4c(c(=O)[nH]c(=O)n4C)n3CCCc3ccccc3)CC2)cc1	5.0	1.1	-0.7
Cc1cc(N2CCN(C)CC2)nc2ccc(NC(=O)c3ccc4c(c3)OCO4)cc12	57.0*	-2.0	-7.3
O=C(CCn1c(=S)[nH]c2ccccc2c1=O)N1CCN(c2ccccn2)CC1	5.0	-4.0	12.9
CCOc1ccc(-n2nc(C(=O)N3CCOCC3)c3ccccc3c2=O)cc1	8.0	0.1	4.5
Cc1ccc(-c2nc(CS(=O)CC(=O)NCCN3CCCC3)c(C)o2)cc1 (stereo unspecified)	7.0	-0.2	-10.5
Cc1ccc2nc(NC(=O)C3CCN(S(=O)(=O)c4cccc5nsnc45)CC3)sc2c1	1.0	-0.1	2.3
Cc1cccc(N2CCN(C(=O)COc3cc(=O)n(C)c4ccccc34)CC2C)c1 (stereo unspecified)	8.0	-0.5	-5.3
CCOC(=O)N1CCC(NC(=O)C2CCCN(Cc3nc(-c4cccc(Cl)c4)oc3C)C2)CC1 (stereo unspecified)	4.0	10.4	0.1
O=C(NCCN1CCN(c2ccccc2F)CC1)c1cccn2c(=O)c3ccccc3nc12	6.0	0.6	-13.6
Cc1cc(NC(=O)C2CCCC2)nc2c1c(=O)oc1ccccc12	6.0	0.9	54.1*
Cc1cc(C)c2cc(CN(CCN3CCCC3)C(=O)Nc3ccc(F)cc3)c(=O)[nH]c2c1	nt	nt	-0.2
CCCc1cc(C(=O)Nc2sc(C)c(CC)c2C#N)no1	15.0	-0.3	5.9
Cc1cc(N2CCOCC2)nc2ccc(NC(=O)CCC(=O)N3CCCC(C)C3)cc12 (stereo unspecified)	3.0	0.0	-5.1
SMILES	Prostate diff	Proteasome disasm	S aureus QS inh
Cc1ccc(S(=O)(=O)c2c(C)nn(C(C)(C)C)c2OC(=O)C(C)(C)C)cc1	6.0	0.3	-13.1
COc1ccc(OC)c(NS(=O)(=O)Cc2ccccc2)c1	21.0	2.0	-0.1
CC(C)OP(=O)(c1ccc(N(C)C)cc1)C(O)c1ccccc1F (stereo unspecified)	8.0	1.0	-2.3
CCc1ccc2[nH]c(=O)c(CN(CCCN3CCOCC3)C(=O)Nc3cccc(Cl)c3)cc2c1	nt	nt	60.1*
CC(C(=O)N1c2ccc(F)cc2CCC1C)N1C(=O)c2ccccc2C1=O (stereo unspecified)	12.0	0.9	-0.8
CCOc1ccc(N(CC(=O)Nc2ccc3c(c2)OCCO3)S(=O)(=O)c2c(C)noc2C)cc1	11.0	-0.8	6.4
O=C(c1ccccc1)c1ccc(N2CCNCC2)cc1	41.0*	-1.9	-0.3
CCOC(=O)N1CCN(C(=O)c2ccc3c(=O)n(CCc4ccccc4)c(=O)[nH]c3c2)CC1	5.0	-1.4	1.4
Cc1nc2c(ccc3nc(NC(=O)c4ccc5c(c4)OCCO5)sc32)s1	6.0	-0.4	57.1*
